Pol eta inh-1 = qHTS for Inhibitors of Polymerase Eta | DNA polymerase eta (Homo sapiens), Q9Y253 | recombinant Pol eta, fluorescent DNA replication assay | Potency, µM (titrated, usually from 114 µM), inactives show at the highest dose activity change, negative = inhibition, most hits filed as inhibitors | hit rate 1.2% among 390,000; note: potency is the fitted concentration of half-maximal effect; % is set by controls: 0 for no effect and ±100 for the full control effect
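Pol eta at 10 nM preincubated with compounds 15 min at room temperature; reaction started with fluorescent substrate (50 nM final) and read kinetically at 0 and 10 min.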
TDP1 inh = qHTS Assay for Inhibitors of Tyrosyl-DNA Phosphodiesterase (TDP1); Tyrosyl-DNA phosphodiesterase 1 (Homo sapiens), Q9NUW8; recombinant TDP1, AlphaScreen DNA substrate cleavage; Potency, µM (series often up to 130 µM), inactives show at the highest dose activity change, negative = inhibition, hits mostly inhibitors; hit rate 0.28% among 350,000; AID 485290, 2010; note: potency is the fitted concentration of half-maximal effect; % is set by controls: 0 for no effect and ±100 for the full control effect; nearly all actives have a fitted effect of over 40% in size
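Enzyme-compound mixtures sat 15 min at room temperature, followed by a 5 min reaction with 15 nM final substrate and 10 min with AlphaScreen beads. Recombinant human Tdp1 was used at 1 nM final.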
Pol iota inh = qHTS for Inhibitors of Polymerase Iota; Potency, µM (series often up to 115 µM), without a hit: top-dose activity, negative = inhibition, actives largely listed as inhibitors; Pol iota fluorescent replication assay, 10 min; AID 588590, 2011; DNA polymerase iota (Homo sapiens), Q9UNA4; hit rate 1% among 390,000; note: potency is the fitted concentration of half-maximal effect
Target sequence (Q9UNA4 whole entry, looked up): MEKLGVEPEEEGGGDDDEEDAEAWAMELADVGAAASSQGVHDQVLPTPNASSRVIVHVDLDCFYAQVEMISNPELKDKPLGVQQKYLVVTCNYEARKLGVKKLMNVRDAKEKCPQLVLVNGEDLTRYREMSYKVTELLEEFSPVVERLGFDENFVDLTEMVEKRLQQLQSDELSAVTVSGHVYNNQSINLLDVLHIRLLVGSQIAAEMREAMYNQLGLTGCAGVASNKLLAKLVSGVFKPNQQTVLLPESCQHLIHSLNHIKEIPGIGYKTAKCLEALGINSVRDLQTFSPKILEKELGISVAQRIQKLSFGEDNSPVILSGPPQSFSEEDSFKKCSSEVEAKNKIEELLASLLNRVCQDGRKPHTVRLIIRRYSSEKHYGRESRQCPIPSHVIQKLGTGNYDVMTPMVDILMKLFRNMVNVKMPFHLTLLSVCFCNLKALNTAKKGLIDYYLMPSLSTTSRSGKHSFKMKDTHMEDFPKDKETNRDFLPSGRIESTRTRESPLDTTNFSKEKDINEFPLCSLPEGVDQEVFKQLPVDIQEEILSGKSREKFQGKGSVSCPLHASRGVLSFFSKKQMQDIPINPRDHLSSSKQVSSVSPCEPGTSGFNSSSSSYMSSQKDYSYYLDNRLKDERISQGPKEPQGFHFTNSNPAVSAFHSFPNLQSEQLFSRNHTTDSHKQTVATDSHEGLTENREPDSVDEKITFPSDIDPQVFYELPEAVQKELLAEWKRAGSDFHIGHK
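Pol iota at 10 nM preincubated 15 min with compounds at room temperature; reaction started with fluorescent substrate, 50 nM final. Fluorescence read kinetically at 0 and 10 min; buffer-only wells as negative control.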
Pol beta inh = qHTS Assay for Inhibitors of DNA Polymerase Beta; hit rate 1.3% among 340,000; Potency, µM (series often up to 114 µM), without a hit: top-dose activity change, negative = inhibition, hits mostly inhibitors; Pol beta primer extension/strand displacement, fluorescence kinetic; note: potency is the fitted concentration of half-maximal effect; % is set by controls: 0 for no effect and ±100 for the full control effect
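Homogeneous kinetic assay of primer extension and strand displacement by 10 nM Pol beta, preincubated 15 min at room temperature with compound before 50 nM substrate (final) was added. Read at 0 and 10 min; four-parameter Hill fit.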
Pol kappa inh-1 = qHTS for Inhibitors of Polymerase Kappa; DNA polymerase kappa (Homo sapiens), Q9UBT6; purified Pol kappa, fluorescent DNA synthesis assay, 10 min; Potency, µM (series often up to 107 µM), without a hit: at the top dose activity, negative = inhibition, most hits filed as inhibitors; hit rate 0.53% among 400,000; note: potency is the fitted concentration of half-maximal effect; % is set by controls: 0 for no effect and ±100 for the full control effect
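Enzyme at 10 nM met test compounds for 15 min at room temperature. Substrate addition (50 nM final) began the reaction, which was monitored by fluorescence at 0 and 10 min.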
GALK inh confirm = Confirmation Assay for Inhibitors of Human Galactokinase (GALK). hit rate 70% among 150. purified GALK, Kinase-Glo ATP depletion luminescence. Potency, µM (series often up to 115 µM), for the others: top-dose activity, negative = inhibition, hits mostly inhibitors. AID 2015, 2009. shares compounds with Pol eta inh-1
Redox cycling = Confirmatory Assay for Inhibitors of Human Galactokinase (GALK): Phenol-HRP redox assay counterscreen | shares compounds with Pol eta inh-1 | Phenol red-HRP H2O2 redox cycling, absorbance 600 nm | Potency, µM (highest dose often 115 µM), without a hit: at the highest dose activity change, negative = H2O2 signal, actives largely listed as inhibitors | hit rate 40% among 150 | AID 2035, 2009
HEK293 viability = Secondary Assay for Inhibitors of Human Galactokinase (GALK): HEK-293 Cell Viability Assay. hit rate 10% among 170. HEK-293 viability, ATP luminescence (CellTiter-Glo), 24/48 h. shares compounds with Pol eta inh-1. Potency, µM (series often up to 46.1 µM), for inactives: top-dose activity change, negative = cytotoxicity, actives largely listed as inhibitors; note: potency is the fitted concentration of half-maximal effect; % is set by controls: 0 for no effect and ±100 for the full control effect
Pol kappa inh-2 = qHTS for Inhibitors of Polymerase Kappa: Confirmatory Assay for Cherry-picked Compounds | shares compounds with Pol eta inh-1 | purified Pol-kappa, fluorescent strand-displacement substrate | Potency, µM, hits mostly inhibitors | hit rate 76% among 920; note: potency is the fitted concentration of half-maximal effect
Pol eta inh-2 = qHTS for Inhibitors of Polymerase Eta: Confirmatory Assay for Cherry-picked Compounds; shares compounds with Pol eta inh-1; Pol eta primer extension, TAMRA/BHQ fluorescence, 10 min; Potency, µM, hits mostly inhibitors; hit rate 64% among 2,600; AID 720502, 2013; note: potency is the fitted concentration of half-maximal effect
* = called active by the depositor; ? = inconclusive; / = no result shown; [ ] = dose if it differs, or a comment. Hits are enriched below; roughly 2.4% of the tested compounds scored in any of these assays. Calls come from the whole dose curve; as a rule, active = well fitted curve in the direction sought with a large enough effect; inconclusive = small, poorly fitted or top-dose-only effect, or another doubt; inactive = no such curve, though single readings can be large; an effect the other way counts as inactive or inconclusive.

SMILES	Pol eta inh-1	TDP1 inh	Pol iota inh	Pol beta inh	Pol kappa inh-1	Pol eta inh-2	others
COc1ccc(N2C(=O)/C(=C/c3cccs3)C(=O)NC2=S)cc1	4%	-5%	?	-1%	-32%	/
N[C@@H](Cc1cc(I)c(O)c(I)c1)C(=O)O	40µM*	0%	32µM*	31%	50µM*	30*
Cn1cccc1/C=C1\C(=O)NC(=O)N(Cc2ccccc2Cl)C1=O	28µM*	2%	20µM*	-27%	32µM*	67*
O=C1NC(=O)N(c2ccccc2)C(=O)/C1=C/c1ccoc1	28µM*	-10%	40µM*	?	?	76*
Cc1csc2nc(COC(=O)c3ccccc3NC(=O)c3ccc(F)cc3)cc(=O)n12	-11%	-4%	-3%	33%	0%[60.1 µM]	/
N#CCCn1cc(C=C2C(=O)NC(=O)NC2=O)c(-c2ccccc2)n1	-16%	5%	?	-20%	2%	/
COc1ccc(N2C(=O)NC(=O)/C(=C/c3ccc([N+](=O)[O-])s3)C2=O)cc1	8.9µM*	-2%	54%	?	18µM*	30*
C=CCN1C(=O)/C(=C/c2cccs2)C(=O)NC1=S	?	3%	?	79µM*	-23%	?
CCN(CC)c1ccc(/C=C2/C(=O)NC(=O)N(Cc3ccco3)C2=O)cc1	10µM*	?	22µM*	-27%	50µM*	?
O=C1NC(=O)N(CCC2=CCCCC2)C(=O)/C1=C\c1cccs1	20µM*	0%	40µM*	?	-29%	?
CCOc1cc(OP(=S)(OC)OC)nc(CC)n1	/	7%	/	/	13%[60.1 µM]	/
Cc1ccc(/C=C2\C(=O)NC(=S)N(c3ccc(F)cc3)C2=O)o1	13µM*	/	?	16µM*	25µM*	30*	Pol kappa inh-2=17*
CC(C)CCCC(C)C1CCC2C3CC(O)[C@@]4(O)CC(O)CC[C@@]4(C)C3CC[C@@]12C (stereo partly drawn)	/	4%	/	/	?	/
Cc1ccccc1N1C(=O)NC(=O)/C(=C\c2ccc3c(c2)CCCN3Cc2ccccc2)C1=O	20µM*	0%	?	25µM*	-29%	?
O=c1nc(/C=C/c2ccc(Cl)cc2Cl)cc(C(F)(F)F)[nH]1	32µM*	6%	?	-8%	-5%	?
CC(CCC(=O)O)C1CCC2C3C(=O)C[C@@H]4CC(=O)CC[C@@]4(C)C3CC(=O)[C@]12C (stereo partly drawn)	/	15%	/	/	-3%[60.1 µM]	/
CCOC(=O)CC(SP1(=S)OCC2(CCCCC2)CO1)C(=O)OCC (stereo not drawn)	?	/	?	/	-36%	67*
c1ccc(NNc2ccccc2)cc1	/	17%	/	/	/	/
CCC(CC)c1nnc(NC(=O)CC(C)c2ccccc2)s1 (stereo not drawn)	-20%	/	41%	123%	-2%	/
Cc1cnc2c(C(=O)O)c(Cl)ccc2c1	/	9%	/	/	15%[60.1 µM]	/

From PubChem BioAssay
